According to PubChem BioAssay (NCATS):
Inconclusive results are not listed. Activity calls are given as the source filed them. Calls follow the shape of the dose curve; as a rule, active = well fitted cell-killing curve with a large enough effect; inconclusive = small, poorly fitted or top-dose-only effect, or effect the other way; inactive = flat fitted curve, though single readings scatter.

Columns and labels:
Assay in all cases: Primary qHTS to identify gynecologic anti-cancer compounds using libraries of approved drugs and bioactive compounds (AID 1345084); also: nearly all actives have a fitted effect of over 55% in size
[1] = tested on: Es-2; conditions: Gynecologic cancer cell panel viability, ATPlite luminescence, 48 h; series mostly up to 57.5 µM
Method in brief: (§1)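 Five-point cytotoxicity, 48 h drug exposure at 37 C, 5% CO2, on cells seeded 16 h beforehand. ATP content read by ATPlite luminescence.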

[2] = tested on: HeLa; conditions: Gynecologic cancer cell panel viability, ATPlite luminescence, 48 h; series mostly up to 57.5 µM
Method in brief: as §1

[3] = tested on: Hek293T; conditions: Gynecologic cancer cell panel viability, ATPlite luminescence, 48 h, control line for the selectivity index; series mostly up to 57.5 µM
Method in brief: as §1

[4] = tested on: JEG-3; conditions: Gynecologic cancer cell panel viability, ATPlite luminescence, 48 h; series mostly up to 57.5 µM
Method in brief: as §1

[5] = tested on: OV90; conditions: Gynecologic cancer cell panel viability, ATPlite luminescence, 48 h; series mostly up to 57.5 µM
Method in brief: as §1

[6] = tested on: PA-1; conditions: Gynecologic cancer cell panel viability, ATPlite luminescence, 48 h; series mostly up to 57.5 µM
Method in brief: as §1

[7] = tested on: SKOV3; conditions: Gynecologic cancer cell panel viability, ATPlite luminescence, 48 h; series mostly up to 57.5 µM
Method in brief: as §1

[8] = tested on: Tov-21-G; conditions: Gynecologic cancer cell panel viability, ATPlite luminescence, 48 h; series mostly up to 57.5 µM
Method in brief: as §1

[9] = tested on: Tov112D; conditions: Gynecologic cancer cell panel viability, ATPlite luminescence, 48 h; series mostly up to 57.5 µM
Method in brief: as §1
% is scaled to controls: 0 for no effect and ±100 for the full control effect.

CC1=C(C)C(=O)OC(C(C)C2C(O)CC3C4C5OC5C5(O)CC(OC6OC(CO)C(O)C(O)C6O)CC(O)C5(C)C4CCC32C)C1 (stereo not drawn)
inactive: Potency [1] | Potency [2] | Potency [3] | Potency [4] | Potency [5] | Potency [6] | Potency [7] | Potency [8] | Potency [9]

COc1cc(/C=C/C(=O)OC2[C@H](O)CC(O)(C(=O)O)C[C@H]2O)ccc1O (stereo partly drawn)
inactive: Potency [1] | Potency [2] | Potency [3] | Potency [4] | Potency [5] | Potency [6] | Potency [7] | Potency [8] | Potency [9]

C[C@]12CC[C@@H]3c4ccc(O[C@@H]5O[C@H](C(=O)O)[C@@H](O)[C@H](O)[C@H]5O)cc4CC[C@H]3[C@@H]1CCC2=O
inactive: Potency [1] | Potency [2] | Potency [3] | Potency [4] | Potency [5] | Potency [6] | Potency [7] | Potency [8] | Potency [9]

C[C@]1(OC(=O)/C=C/c2ccccc2)C[C@H](O)[C@]2(O)C=CO[C@@H](O[C@@H]3O[C@H](CO)[C@@H](O)[C@H](O)[C@H]3O)C12 (stereo partly drawn)
inactive: Potency [1] | Potency [2] | Potency [3] | Potency [4] | Potency [5] | Potency [6] | Potency [7] | Potency [8] | Potency [9]

C[C@H](NCc1ccc(OCc2ccccc2F)cc1)C(N)=O
inactive: Potency [1] | Potency [2] | Potency [3] | Potency [4] | Potency [5] | Potency [6] | Potency [7] | Potency [8] | Potency [9]

C=C1CCC2(OC1)OC1CC3C4CC=C5CC(O)CC(O[C@@H]6OC[C@@H](O)[C@H](O)[C@H]6O)C5(C)C4CCC3(C)C1(O)C2C (stereo partly drawn)
inactive: Potency [1] | Potency [2] | Potency [3] | Potency [4] | Potency [5] | Potency [6] | Potency [7] | Potency [8] | Potency [9]

NC1CCC(N[C@@H]2C[C@H]2c2ccccc2)CC1 (stereo partly drawn)
inactive: Potency [1] | Potency [2] | Potency [3] | Potency [4] | Potency [5] | Potency [6] | Potency [7] | Potency [8] | Potency [9]

C/C=C(\C)C(=O)O[C@@H](C)[C@H]1CC[C@]2(O)C3CCC4C[C@@H](OC5CC(OC)C(OC6CC(OC)C(OC7CC(OC)C(OC8OC(C)C(OC9OC(CO)C(O)C(O)C9O)C(OC)C8O)C(C)O7)C(C)O6)C(C)O5)CC[C@]4(C)C3[C@H](O)[C@@H](O)[C@]12C (stereo partly drawn)
inactive: activity change, negative = cytotoxicity [1] 10.2% [at 6.55 µM] | activity change, negative = cytotoxicity [2] 3.49% [at 6.55 µM] | activity change, negative = cytotoxicity [3] 1.78% [at 6.55 µM] | activity change, negative = cytotoxicity [4] -1.08% [at 6.55 µM] | activity change, negative = cytotoxicity [5] 15.4% [at 6.55 µM] | activity change, negative = cytotoxicity [6] 3.34% [at 6.55 µM] | activity change, negative = cytotoxicity [7] -4.09% [at 6.55 µM] | activity change, negative = cytotoxicity [8] 13.7% [at 6.55 µM] | activity change, negative = cytotoxicity [9] 8.06% [at 6.55 µM]

COc1cccc(-n2nc(C(=O)O)cc2-c2ccc(C3CCCCC3)c(Cl)c2)c1
inactive: Potency [1] | Potency [2] | Potency [3] | Potency [4] | Potency [5] | Potency [6] | Potency [7] | Potency [8] | Potency [9]

COC1=CC(=O)C[C@@H](C)[C@]12Oc1cc(OC)cc(OC)c1C2=O
inactive: Potency [1] | Potency [2] | Potency [3] | Potency [4] | Potency [5] | Potency [6] | Potency [7] | Potency [8] | Potency [9]

C=CC(C)(C)C1(CC2NC(=O)C3CCCN3C2=O)C(=O)Nc2cc3c(cc21)C=CC(C)(C)O3 (stereo not drawn)
inactive: Potency [1] | Potency [2] | Potency [3] | Potency [4] | Potency [5] | Potency [6] | Potency [7] | Potency [8] | Potency [9]

C/C=C1\[C@H](O[C@@H]2O[C@H](CO)[C@@H](O)[C@H](O)[C@H]2O)OC=C(C(=O)OC)[C@H]1CC(=O)OC
inactive: Potency [1] | Potency [2] | Potency [3] | Potency [4] | Potency [5] | Potency [6] | Potency [7] | Potency [8] | Potency [9]

C[C@@H]1O[C@@H](O[C@@H]2[C@@H](O)[C@@H](O)[C@H](O[C@@H]3[C@@H](O)[C@@H](O[C@]4(CO)O[C@H](CO)[C@@H](O)[C@@H]4OC(=O)/C=C/c4ccc(O)cc4)O[C@H](CO)[C@H]3OC(=O)/C=C/c3ccc(O)cc3)O[C@H]2C)[C@H](O)[C@H](O)[C@H]1O
inactive: activity change, negative = cytotoxicity [1] 1.92% [at 11.6 µM] | activity change, negative = cytotoxicity [2] 11% [at 11.6 µM] | activity change, negative = cytotoxicity [3] 1.13% [at 11.6 µM] | activity change, negative = cytotoxicity [4] -6.75% [at 11.6 µM] | activity change, negative = cytotoxicity [5] 7.74% [at 11.6 µM] | activity change, negative = cytotoxicity [6] -5.64% [at 11.6 µM] | activity change, negative = cytotoxicity [7] -21.8% [at 11.6 µM] | activity change, negative = cytotoxicity [8] -2.88% [at 11.6 µM] | activity change, negative = cytotoxicity [9] -1.04% [at 11.6 µM]

CN1C(=O)c2ccccc2NC(=O)[C@]12O[C@@H]2c1cccc(O)c1
inactive: Potency [1] | Potency [2] | Potency [3] | Potency [4] | Potency [5] | Potency [6] | Potency [7] | Potency [8] | Potency [9]

CCOc1ccc(-c2ccc(Cn3c(CC(C)(C)C(=O)O)c(SC(C)(C)C)c4cc(OCc5ccc(C)cn5)ccc43)cc2)cn1
inactive: Potency [1] | Potency [2] | Potency [3] | Potency [4] | Potency [5] | Potency [6] | Potency [7] | Potency [8] | Potency [9]

CC1(CO)CC2C(O)C(=O)C3(CO)CC3(C)C2C1 (stereo not drawn)
inactive: Potency [1] | Potency [2] | Potency [3] | Potency [4] | Potency [5] | Potency [6] | Potency [7] | Potency [8] | Potency [9]

CC(=O)O[C@@H]1[C@H](O[C@@H]2O[C@H](CO)[C@@H](O)[C@H](O)[C@H]2O)[C@@H](O[C@@H]2O[C@@H](C)[C@H](O)[C@@H](O[C@@H]3O[C@H](CO)[C@@H](O)[C@H](O)[C@H]3O)[C@H]2O)[C@H](OC(=O)C23CCC4(C)C(=CCC5C6(C)CC(O)C(O[C@@H]7O[C@H](C(=O)O)[C@@H](O)[C@H](O)[C@H]7O)C(C)(C(=O)O)C6CCC54C)C2CC(C)(C)CC3O)O[C@@H]1C (stereo partly drawn)
inactive: activity change, negative = cytotoxicity [1] 1.96% [at 6.55 µM] | activity change, negative = cytotoxicity [2] -1.78% [at 6.55 µM] | activity change, negative = cytotoxicity [3] 14.8% [at 6.55 µM] | activity change, negative = cytotoxicity [4] 1.97% [at 6.55 µM] | activity change, negative = cytotoxicity [5] 8.45% [at 6.55 µM] | activity change, negative = cytotoxicity [6] 25.5% [at 6.55 µM] | activity change, negative = cytotoxicity [7] 2.37% [at 6.55 µM] | activity change, negative = cytotoxicity [8] 4.93% [at 6.55 µM] | activity change, negative = cytotoxicity [9] 4.44% [at 6.55 µM]
